Pf growth 48h: inhibits P. falciparum growth in the first generation, 48 h. P. falciparum luciferase growth in erythrocytes, 48 h. Potency, µM (series often up to 28.7 µM), inactives show at the top dose activity change, negative = inhibition, usual class: inhibitors. 310,000 tested, 5.9% active; further: potency means the concentration at half of the fitted maximal effect; on the % scale 0 is the no-effect control and ±100 the full control effect
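Here the parasites carry a stable luciferase gene and grow inside erythrocytes in Albumax-based RPMI medium with compound for one erythrocytic cycle. Activity is scored as loss of luminescent signal.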
Cycloheximide cs: counter-screen for Shiga toxin inhibitors: cycloheximide protein synthesis inhibition | AID 2314 | 300,000 tested, 12% active | max response, % | cell reporter, cycloheximide protein synthesis inhibition counterscreen; in the data active means max response mostly above about 13%, no sharp cut-off; inactive means mostly below about 14%; further: read at 38.3 µM for the half of the compounds with a filed dose; 0% is about no effect
NS1 inh: influenza NS1 inhibition; Potency, µM (doses to about 46.1 µM), inactives show at the top dose activity, positive = more growth; 270,000 tested, 0.4% active; AID 2326; calls by dose curve; further: potency means the concentration at half of the fitted maximal effect; actives are rising curves; nearly all actives have a fitted effect of over 50% in size
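In this qHTS, NS1 from influenza A is expressed in budding yeast, where it slows growth. Cells are switched from glucose to 2% galactose medium (pH 6.0, -URA), treated with compound, and growth recovery is read at OD600.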
SARS PLP yeast: blocks SARS-CoV papain-like protease in a yeast assay. S. cerevisiae expressing SARS-CoV PLpro, growth rescue. Potency, µM (top dose mostly 32.9 µM), for the others: at the top dose activity, positive = growth rescue, hits mostly activators. 330,000 tested, 0.19% active; calls by dose curve; further: potency means the concentration at half of the fitted maximal effect; 0% is about no effect; nearly all actives have a fitted effect of over 55% in size
Pf growth 96h: inhibits malaria parasite growth, 96 h. 320,000 tested, 6.9% active. P. falciparum luciferase reporter growth, 96 h. Potency, µM (highest dose often 28.7 µM), without a hit: at the top dose activity change, negative = inhibition, hits mostly inhibitors; further: potency means the concentration at half of the fitted maximal effect; on the % scale 0 is the no-effect control and ±100 the full control effect
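Two-generation exposure (96 h) targets delayed-death phenotype. Reporter parasites carrying integrated firefly luciferase, in red cells at 2% hematocrit and 0.05% parasitemia final, kept at 37 C, 5% CO2; luminescence loss indicates inhibition.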
Shiga toxin inh: blocks Shiga toxin action in Vero cells; Vero cells, Shiga toxin protein synthesis inhibition reporter; inhibition, % at 38.7 µM; 290,000 tested, 9.2% active; AID 2315; in the data active means inhibition mostly above about 28%, no sharp cut-off; inactive means mostly below about 43%; further: 0% is about no effect
* hit, by the source's call; i = inactive; ? = inconclusive; . = not tested or not shown; + = active, no number. Only some compounds are listed: those with a hit (about 21% of all), similar ones and a draw of the others. Unless noted, the call rests on the fitted dose curve; in most records, active means well fitted inhibition curve with a large enough effect; inconclusive means small, poorly fitted or top-dose-only effect, or another doubt; inactive means no such curve, though single readings can be large or run the other way.

SMILES	Pf growth 48h	Cycloheximide cs	NS1 inh	SARS PLP yeast	Pf growth 96h	Shiga toxin inh
Cc1cccc(N=C2NN=C(c3ccccc3F)CS2)c1C	-30.7%	34.2*	.	3.7%	0.0%	51.2*
O=C(/C=C/c1cccc([N+](=O)[O-])c1)NCCSCc1ccccc1Cl	-0.4%	-0.6	-46.4%	-40.9%	2.94µM*	0.8
CCCCCCN(C(=O)CCCCCN1C(=O)NC(c2ccc(-c3ccccc3)cc2)C(C(=O)OCc2ccccc2)=C1C)C(C)C(=O)NCCCC (configuration not stated)	?	-2.3	-4.7%	16.7%	4.65µM*	8.8
CCc1cccc(OCC(=O)Nc2cc(S(=O)(=O)N3CCOCC3)ccc2N2CCCC2)c1	?	-2.3	2.7%	-0.9%	8.28µM*	-6.8
COc1ccc(CCNC(=O)c2ccc(CNS(=O)(=O)c3cccc(Cl)c3)cc2)cc1OC	26.2%	2.3	-2.9%	-1.1%	-18.6%	-6.9
COc1ccc(C2C3C=CCC(c4cccc(/C=C/c5ccccc5)c4)C3C(=O)N2Cc2ccccc2)cc1Cl (configuration not stated)	.	36.3*	.	.	.	35.9*
COc1ccc(/C=C/c2c(-c3ccc(OC)cc3)oc(=O)c3cc(OC)c(OC)cc23)cc1	.	.	.	-14.4%	.	.
N#Cc1c(N)nc2c(c1-c1cccc(O)c1)CCCCCC2	0.6%	-4.8	-1.1%	?	-6.3%	-9.8
O=C(Nc1nc2cc3c(cc2s1)OCCO3)C1CCCCC1	-34.6%	.	.	1.9%	-9.9%	.
CCOC(=O)CSc1ccc(C(=O)Nc2ccc(OC)cc2)cn1	21.0%	1.4	-1.6%	-1.1%	22.6%	1.8
COc1ccc(S(=O)(=O)Nc2ccccc2C(=O)NC(C)C)cc1OC	5.3%	-2.3	6.0%	1.0%	27.7%	-1.3
CCCn1c(=O)[nH]c(=O)c2c1nc(-c1ccc(OC)c(Br)c1)n2CCOC	0.3%	-3.6	1.4%	-2.3%	?	-5.6
O=C(Nc1ccc(N2CCCCC2)c(Cl)c1)c1ccc2c(c1)OCCO2	11.6%	45.2*	-5.6%	-30.5%	.	56.8
Cc1cc(C)c2sc(NC(=O)C3=COCCO3)nc2c1	18.2%	59.9*	-34.8%	-18.0%	55.1%	120.3*
COc1ccc(NS(=O)(=O)c2cc(NC(=O)CCNC(C)=O)ccc2N2CCCCC2)cc1	9.28µM*	.	.	-2.7%	?	.
COc1cc(/C=C2\OC(=O)c3c(OC)cccc32)ccc1O	.	79.4*	-22.0%	22.8%	?	100.2*
Cc1csc(NC(=O)c2ccc(C)o2)n1	169.7%	59.3*	8.1%	-16.5%	0.0%	+
Cc1ccc2nc(-c3cccc(S(=O)(=O)N4CC(C)OC(C)C4)c3)cn2c1 (configuration not stated)	?	17.0*	-19.4%	5.5%	-12.1%	18.2
Cc1cc(C)c(NC(=O)c2cc(C(=O)O)ccc2C(=O)O)c([N+](=O)[O-])c1	-4.6%	-3.2	.	-4.2%	2.33µM*	-3.0
Cc1ccnc(NC(=O)CS(=O)(=O)Cc2ccccc2)c1	25.5%	7.3	4.2%	-3.9%	.	7.0
O=C(Cc1ccccc1[N+](=O)[O-])NCc1ccccc1Cl	75.4%	54.5*	9.4%	1.5%	212.0%	95.4*
COc1ccnc(Oc2ccc(F)cc2)c1C(=O)N/C=N/OCc1ccccc1	?	-5.1	.	-0.7%	19.3%	4.2
COc1ccc(C(=O)C(CN2CCCC2)c2ccccc2)cc1 (configuration not stated)	13.1µM*	24.9*	-42.1%	-31.8%	3.6%	9.2
CCOCCCn1c(=S)[nH]c2cc(C(=O)NCCc3ccccc3)ccc2c1=O	27.8%	30.5	2.6%	-2.0%	?	37.9
Cc1cc2c(s1)c1cnn(Cc3cccc(F)c3F)c(=O)c1n2C	.	9.2	.	.	.	19.3
SMILES	Pf growth 48h	Cycloheximide cs	NS1 inh	SARS PLP yeast	Pf growth 96h	Shiga toxin inh
CCOC(=O)c1c(-c2ccccc2)oc2ccc(O)c(CN3CCN(C)CC3)c12	3.7µM*	-2.6	-4.7%	-1.8%	3.29µM*	-6.4
COc1ccc(C2=NNC(=Nc3cc(S(=O)(=O)N(C)C)ccc3C)SC2)c(OC)c1	1.65µM*	-2.1	3.2%	3.6%	-12.8%	13.5
CN(C)c1ccc(/C=N/n2c(-c3ccccc3Br)n[nH]c2=S)cc1	17.9%	17.4*	14.7%	0.6%	23.2%	54.1
CCn1c(CC(=O)Nc2ccc(C)cc2)n[nH]c1=S	-4.5%	-1.5	.	2.3%	?	9.7
OCCN1CCN(CCOc2cccc(Cl)c2)CC1	21.9%	0.8	-51.6%	-6.5%	1.65µM*	37.9
Cc1cc2c(s1)c(C=O)c(C(=O)NCc1ccccc1F)n2C	?	.	.	6.4%	-21.3%	.
COc1ccc(CCNC(=O)CC2SC(=NCCc3ccccc3)NC2=O)cc1 (configuration not stated)	-10.0%	-0.1	-7.4%	-4.4%	?	-13.5
C=CCn1c(C)nc2c(sc3nc4c(cc32)COC(C)(C)C4)c1=O	174.8%	43.5*	-0.2%	1.0%	164.1%	49.9*
O=C(NCc1ccncc1)C(=O)N/N=C/c1ccccn1	35.1%	-1.1	6.3%	-0.9%	13.9%	-4.8
COc1ccccc1CNC(=O)C(NC(=O)c1ccccc1)C(C)C (configuration not stated)	13.1µM*	0.6	3.2%	-1.3%	-4.6%	21.7
COc1ccc(NC(=O)Nc2ccon2)c(OC)c1	36.8%	7.3	2.4%	-1.3%	-2.0%	26.4
CCOC(=O)c1oc2ccc(S(=O)(=O)n3nc(-c4cc(OC)c(OC)c(OC)c4)cc3N)cc2c1C	13.1µM*	7.6	.	0.7%	-8.7%	-16.8
CSc1nc(Oc2ccc(=O)n(C)n2)nc(N(C)C)n1	13.7%	0.4	7.8%	7.0%	-2.3%	-13.8
O=C1c2ccccc2NC(c2cccc([N+](=O)[O-])c2)N1O (configuration not stated)	?	-1.7	-35.0%	9.1%	8.28µM*	-5.1
CC1CC1C(=O)Nc1ccc(-c2ccccc2)cc1 (configuration not stated)	-12.1%	44.8*	-7.2%	-30.5%	13.1µM*	82.6*
CCN(CCCNC(=O)C1CCN(S(=O)(=O)c2cnc[nH]2)CC1)c1cccc(C)c1	?	5.3	?	6.7%	9.5%	-3.3
COc1cc(CNc2ccc3[nH]c(=O)[nH]c3c2)ccc1OCc1ccc(C)cc1	43.5%	26.4*	6.4%	-1.3%	36.0%	117.7*
CC(=O)n1cc([C@@H]2C=C(C(=O)O)O[C@H](OCc3ccc(CO)cc3)C2)c2ccccc21	16.1%	6.4	3.7%	-0.7%	22.1%	-13.0
O=C(CC(=O)N/N=C/c1c(F)cccc1Cl)NCCc1ccccc1	2.1%	-2.9	-1.2%	-5.8%	?	-5.5
CN(CC(=O)NCCc1ccc(S(N)(=O)=O)cc1)S(=O)(=O)c1cccc2nsnc12	31.6%	12.2	11.8%	0.9%	22.7%	-8.0
Cc1oc(CSCCSCc2cc(C(=O)O)c(C)o2)cc1C(=O)O	6.5%	-1.0	?	-3.5%	14.7µM*	.
O=C(NNC(=O)c1cc(OCC(F)(F)F)ccc1OCC(F)(F)F)c1cccc(C(F)(F)F)c1	14.7µM*	19.7*	-17.1%	-2.1%	?	55.9*
O=[N+]([O-])c1cccnc1N1CCN(Cc2ccc3c(c2)OCO3)CC1	-3.0%	8.2	14.1%	0.3%	?	24.3

Compound activity from PubChem.
